# In PubChem BioAssay (Tox21):
# Inconclusive results are not listed. The source made the active and inactive calls. Unless noted, calls follow the shape of the dose curve; as a rule, active = well fitted cell-killing curve with a large enough effect in the repeat runs; inconclusive = weak or mixed curves, or effect the other way; inactive = flat fitted curve, though single readings scatter.
# Biological target: Estrogen receptor beta (Homo sapiens) (UniProt Q92731)
# Test: qHTS assay to identify small molecule antagonists of the estrogen receptor beta (ER-beta) signaling pathway (AID 1259378; active = well fitted inhibition curve with a large enough effect in the signal ratio in the repeat runs, not every such curve was filed as active; the % refers to the signal ratio; also: potency is read from the fitted curve at half-maximal effect)
# Settings: ER-beta-UAS-bla HEK293T, beta-lactamase FRET ratio, 16 h; series mostly up to 92.4 µM; activity, negative = inhibition: at the top concentration
# Method in brief: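 ER-beta-UAS-bla HEK293T (GripTite) cells in 2% charcoal-stripped FBS medium were preincubated 6 hr at 37C, dosed with compound, then stimulated with 1 nM E2 (final) for 16 hr; beta-lactamase reporter read by B/G FRET fluorescence after 2 hr substrate loading.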
# % is scaled to controls: 0 for no effect and ±100 for the full control effect.
# Chain of Estrogen receptor beta (Homo sapiens) (Q92731 whole entry, looked up): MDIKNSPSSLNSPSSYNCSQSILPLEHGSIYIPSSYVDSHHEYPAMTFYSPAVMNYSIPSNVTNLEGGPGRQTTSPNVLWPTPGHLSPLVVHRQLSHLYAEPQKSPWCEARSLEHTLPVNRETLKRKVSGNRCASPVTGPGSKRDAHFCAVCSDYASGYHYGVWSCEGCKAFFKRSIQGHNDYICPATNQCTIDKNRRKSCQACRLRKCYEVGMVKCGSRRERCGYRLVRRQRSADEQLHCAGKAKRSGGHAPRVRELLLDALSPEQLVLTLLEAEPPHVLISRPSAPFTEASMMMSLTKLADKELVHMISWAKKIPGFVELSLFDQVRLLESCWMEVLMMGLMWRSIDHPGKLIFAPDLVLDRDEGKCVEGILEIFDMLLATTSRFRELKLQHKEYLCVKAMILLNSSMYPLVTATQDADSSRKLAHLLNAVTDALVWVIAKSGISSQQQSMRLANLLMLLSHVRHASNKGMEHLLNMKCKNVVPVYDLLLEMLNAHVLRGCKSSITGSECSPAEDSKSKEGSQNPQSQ
Compound,"activity, negative = inhibition",Potency
Fc1cc(Br)ccc1CBr,-1.54% [at 42.5 µM] (inactive),–
CC(Cl)(Cl)[N+](=O)[O-],-6.19% (inactive),–
COC(=O)C(c1ccccc1)C1CCCCN1 (stereo not given),6.33% (inactive),–
c1cc2c(c(N3CCNCC3)c1)OCCO2,5.71% [at 42.5 µM] (inactive),–
CC1COC2(c3ccccc3Cl)c3cc(Cl)ccc3NC(=O)CN12 (stereo not given),–,26.6 µM (active)
O=C1OC(CCN2CCCCC2)OC1(c1ccccc1)c1ccccc1 (stereo not given),0.608% [at 42.5 µM] (inactive),–
c1ccc(N2CCNCC2)cc1,-0.62% [at 42.5 µM] (inactive),–
COc1ncc(F)c2nc(S(=O)(=O)Nc3c(F)cccc3F)nn12,2.6% [at 42.5 µM] (inactive),–
CNC(=O)Oc1c(C(C)(C)C)cc(C)cc1C(C)(C)C,20.2% (inactive),–
Clc1ccccc1N1CCNCC1,-13.7% [at 42.5 µM] (inactive),–
CCOP(=S)(OCC)Oc1ncn(-c2ccccc2)n1,2.63% (inactive),–
CCCCCCI,9.25% (inactive),–
CC(C(O)c1ccccc1)N(C)C/C=C/c1ccccc1 (stereo not given),-1.29% [at 42.5 µM] (inactive),–
CCC(C)(C)c1cc(-n2nc3ccccc3n2)c(O)c(C(C)(C)CC)c1,14.5% (inactive),–
N#CC(Cl)(Cl)Cl,1.36% (inactive),–
O=CNC(N1CCN(C(NC=O)C(Cl)(Cl)Cl)CC1)C(Cl)(Cl)Cl (stereo not given),-16.2% (inactive),–
CC(COc1ccc(Oc2ccccc2)cc1)Oc1ccccn1 (stereo not given),-11.2% (inactive),–
CC1=C(C(=O)O)N2C(=O)[C@@H](N)[C@H]2SC1,20.1% [at 19 µM] (inactive),–
Cc1cnc[nH]1,-4.57% (inactive),–
CCOP(=O)(OCC)OP(=O)(OCC)OCC,-4.56% (inactive),–
CCCCOC(=O)c1ccccc1C(=O)O,0.848% (inactive),–
CCOC(=O)C1(c2ccccc2)CCN(CCc2ccc(N)cc2)CC1,0.0148% [at 42.5 µM] (inactive),–
CCC(=O)c1ccccc1,3.71% (inactive),–

# System: not listed separately
# Test: qHTS assay to identify small molecule agonists of the androgen receptor (AR) signaling pathway in the presence of an antagonist - cell viability counter screen (AID 1259379);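 also: MDA-kb2 human breast cancer cells carrying an MMTV luciferase reporter; nearly all actives have a fitted effect of over 25% in size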
# Settings: MDA-kb2 viability, CellTiter-Fluor, 16 h; series mostly up to 92.4 µM; activity change, negative = cytotoxicity: at the top concentration
# Method in brief: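 MDA-kb2 human breast carcinoma cells (stable MMTV-luciferase, AR/GR responsive) were seeded 3,000 cells/well, pre-incubated 5 hr at 37C without CO2, then given 3.0uM nilutamide and compounds at 15 concentrations for 16 hr. Viability was read by CellTiter-Fluor fluorescence.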
row,Compound,"activity change, negative = cytotoxicity"
1,Fc1cc(Br)ccc1CBr,1.88% [at 42.5 µM] (inactive)
2,CC(Cl)(Cl)[N+](=O)[O-],-1.5% (inactive)
3,COC(=O)C(c1ccccc1)C1CCCCN1 (stereo not given),3.82% (inactive)
4,c1cc2c(c(N3CCNCC3)c1)OCCO2,-4.52% [at 42.5 µM] (inactive)
5,CNC(=O)N(C)c1nc2ccccc2s1,1.82% (inactive)
6,CC1COC2(c3ccccc3Cl)c3cc(Cl)ccc3NC(=O)CN12 (stereo not given),-1.96% [at 42.5 µM] (inactive)
7,O=C1OC(CCN2CCCCC2)OC1(c1ccccc1)c1ccccc1 (stereo not given),-0.889% [at 42.5 µM] (inactive)
8,c1ccc(N2CCNCC2)cc1,-2.61% [at 42.5 µM] (inactive)
9,COc1ncc(F)c2nc(S(=O)(=O)Nc3c(F)cccc3F)nn12,1.72% [at 42.5 µM] (inactive)
10,CNC(=O)Oc1c(C(C)(C)C)cc(C)cc1C(C)(C)C,6.1% (inactive)
11,Clc1ccccc1N1CCNCC1,3.48% [at 42.5 µM] (inactive)
12,O=C(O)c1ccc2[nH]cc(CCCCN3CC=C(c4ccccc4)CC3)c2c1,-7.19% [at 42.5 µM] (inactive)
13,CCN(CC)C(C)C(=O)c1ccccc1 (stereo not given),0.293% [at 42.5 µM] (inactive)
14,CCOP(=S)(OCC)Oc1ncn(-c2ccccc2)n1,-0.394% (inactive)
15,COc1ccc2c(c1OC)CN1CCc3cc4c(cc3C1C2)OCO4 (stereo not given),-2.56% [at 42.5 µM] (inactive)
16,CCCCCCI,1.38% (inactive)
17,CCC(=O)C(CCN(C)C)(c1ccccc1)c1ccccc1,-8.31% [at 42.5 µM] (inactive)
18,CCOC(=O)C(c1c(O)c2ccccc2oc1=O)c1c(O)c2ccccc2oc1=O,-0.274% [at 42.5 µM] (inactive)
19,CC(C(O)c1ccccc1)N(C)C/C=C/c1ccccc1 (stereo not given),-7.69% [at 42.5 µM] (inactive)

row,Compound,"activity change, negative = cytotoxicity"
1,CCC(C)(C)c1cc(-n2nc3ccccc3n2)c(O)c(C(C)(C)CC)c1,-2.79% (inactive)
2,CC(Oc1ccc(Oc2ncc(C(F)(F)F)cc2Cl)cc1)C(=O)O (stereo not given),-5.54% (inactive)
3,C#C[C@]1(O)C=C[C@H]2[C@@H]3CCC4=CC(=O)CC[C@@H]4[C@H]3CC[C@@]21CC,0.37% [at 42.5 µM] (inactive)
4,N#CC(Cl)(Cl)Cl,1.47% (inactive)
5,O=C(Nc1ccccc1)c1ccccc1I,-3.11% (inactive)
6,COP(N)(=S)Oc1ccccc1C(=O)OC(C)C (stereo not given),0.0823% (inactive)
7,O=CNC(N1CCN(C(NC=O)C(Cl)(Cl)Cl)CC1)C(Cl)(Cl)Cl (stereo not given),-0.999% (inactive)
8,CC(COc1ccc(Oc2ccccc2)cc1)Oc1ccccn1 (stereo not given),0.829% (inactive)
9,CC1=C(C(=O)O)N2C(=O)[C@@H](N)[C@H]2SC1,-2.71% [at 19 µM] (inactive)
10,Cc1cnc[nH]1,-1.04% (inactive)
11,C#CCN1C(=O)COc2cc(F)c(N3C(=O)C4=C(CCCC4)C3=O)cc21,-9.03% (inactive)
12,CCOP(=O)(OCC)OP(=O)(OCC)OCC,-0.977% (inactive)
13,CCCCOC(=O)c1ccccc1C(=O)O,3.64% (inactive)
14,CC(C)CC#N,-1.18% (inactive)
15,Cc1nc(N)nc(N)n1,0.948% (inactive)
16,CCOC(=O)C1(c2ccccc2)CCN(CCc2ccc(N)cc2)CC1,-9.09% [at 42.5 µM] (inactive)
17,CCC(=O)c1ccccc1,-0.161% (inactive)
18,C[C@]12CC[C@H]3[C@@H](CCC4=CC(=O)CC[C@@]43C)[C@@H]1CC[C@@H]2C(=O)O,5.04% [at 42.5 µM] (inactive)
